This note sets out measurements from PubChem BioAssay.

Molecules are shown by their SMILES. The source made the active and inactive calls.

Test [1] can be described thus: small molecules captured by biotinylated probe aFSTL3 – biochemical, small-molecule microarray, fluorescence 635/667, stem cell growth factor project, primary screen (AID 1064).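 Further: measures binding of the biotinylated anti-FSTL3 antibody to printed compounds.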 The settings on record: higher = more signal.
The nature of test [2]: binders from COS7 lysate, DM2A8 probe, primary screen, torsin A project, cell lysate, small-molecule microarray, fluorescence 635/667 (AID 1065). The settings on record: higher = more signal, COS7 lysate expressing mutant human TOR1A.
Test [3] in a line: small molecules captured by biotinylated probe aFGF2 – biochemical, small-molecule microarray, fluorescence 635/667, stem cell growth factor project, primary screen (AID 1067).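 Further: measures binding of biotinylated aFGF2 protein to printed compounds on slides; z-score merges feature fluorescence and signal-to-noise across triplicate slides.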 The settings on record: higher = more signal.
A short description of test [4]: small molecules captured by biotinylated probe aFGF10 – biochemical, small-molecule microarray, fluorescence 635/667, stem cell growth factor project, primary screen (AID 1071).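 Further: score merges 667 nm spot intensity and signal to noise from triplicate slides.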 The settings on record: higher = more signal.
The target of test [5] is Neurogenic locus notch homolog protein 2 (Homo sapiens) (UniProt Q04721). Briefly: small molecules binding Notch2 protein – biochemical, small-molecule microarray, 635 nm fluorescence, stem cell growth factors, primary screen (AID 1073). Conditions: higher = more signal.
Test [6] has as its target Pro-neuregulin-1, membrane-bound isoform (Homo sapiens) (UniProt Q02297). The test is described as follows: small molecules binding neuregulin-1 protein – biochemical, small-molecule microarray, fluorescence 635/667, psychiatric disease protein project, primary screen (AID 1075).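 Further: score combines 667 nm spot fluorescence with signal to noise.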 Conditions: NRG1 binding, 635 nm fluorescence, higher = more signal.
In test [7] the test system is Neuregulin-1 EGF-like domain. The test is described as follows: small molecules binding NRG1 EGF domain – biochemical, small-molecule microarray, 635 nm fluorescence, primary screen (AID 1081).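 Further: binding of the protein to compounds printed on small-molecule microarray slides.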 Conditions: higher = more signal.
Test [8] can be described thus: FRG1 expression reporter modulators in myotubes – cell-based, C2C12 myotubes, firefly/Renilla luciferase, luminescence, FRG1 inhibition for FSHD, primary screen (AID 1084). Conditions: FRG1 promoter luciferase, higher = more signal, called active from +8 up or from −8 down.
The nature of test [9]: small molecules captured by biotinylated probe aFST – biochemical, small-molecule microarray, fluorescence 635/667, stem cell growth factor project, primary screen (AID 1086).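 Further: score merges 667 nm fluorescence with signal-to-noise of each printed compound spot.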 The settings on record: higher = more signal.
Test [10] in a line: binders of probe aHhip on microarray, primary screen, stem cell growth factor project, biochemical, small-molecule microarray, fluorescence 635/667 (AID 1087).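 Further: score merges spot fluorescence at 667nm with spot signal to noise ratio.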 Conditions: higher = more signal.
In test [11] the test system is PRMT1 (protein arginine N-methyltransferase 1). The test is described as follows: small molecules binding arginine methyltransferase PRMT1 – biochemical, small-molecule microarray, 635 nm fluorescence, primary screen (AID 1088).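 Further: binding of Prmt1 protein to compounds spotted on small-molecule microarray slides.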 The settings on record: higher = more signal.
Test [12] in a line: growth effects on S. cerevisiae YJM789 – YJM789 clinical isolate, OD600, 24 h, basal, primary screen (AID 1089).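 Further: growth of clinical yeast isolate S. cerevisiae YJM 789 seeded 1000 cells per well; test concentration not given here.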 Conditions: higher = more signal, called active from +8 up or from −8 down.
Test [13] in a line: S. pombe growth modifiers, basal conditions – strain 972, OD600, 24 h, no modulator, primary screen (AID 1090).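 Further: basal condition with compound alone and no growth modifier present; test concentration not given here.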 Conditions: S. pombe 972 growth, higher = more signal, called active from +8 up or from −8 down.
The nature of test [14]: budding yeast growth modifiers under rapamycin – strain BY4716, OD600, 96 h, primary screen (AID 1091). Further: test concentration not given here. Conditions: S. cerevisiae BY4716 + rapamycin, higher = more signal, called active from +8 up or from −8 down.
Test [15] has as its target Torsin-1A-interacting protein 2 (Homo sapiens) (UniProt Q8NFQ8). The test is described as follows: small molecules binding lysate-expressed LULL1 – cell lysate, human LULL1 lysate, 635/667 nm fluorescence, primary screen (AID 1092).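 Further: probe is lysate of COS7 cells overexpressing human LULL1; score merges per-feature 667 nm fluorescence with signal-to-noise.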 The settings on record: small-molecule microarray, hLULL1 lysate binding, 635 nm fluorescence; higher = more signal.
The nature of test [16]: optical density change of DRC41 E. coli – strain DRC41, OD650, 24 h, E. coli filamentation project, primary screen (AID 1093).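 Further: MC1000 strain lacking acrAB efflux and sulA so SOS filamentation is blocked; test concentration not given here.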 The settings on record: E. coli DRC41 growth, higher = more signal, called active from +8 up or from −8 down.
The nature of test [17]: probe aLefty2 binding to arrayed compounds – biochemical, biotinylated probe, 635/667 nm fluorescence, primary screen (AID 1094).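 Further: score merges spot fluorescence near 667 nm with spot signal-to-noise ratio.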 The settings on record: small-molecule microarray, higher = more signal.
Test [18] has as its system Noggin (protein binding on small-molecule microarray). Briefly: small molecules binding Noggin protein – biochemical, 635/667 nm fluorescence, primary screen (AID 1095).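 Further: score merges 667 nm feature fluorescence with signal to noise over triplicate slides.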 The settings on record: 635 nm fluorescence, higher = more signal.
Test [19] addresses Neurogenic locus notch homolog protein 3 (Homo sapiens) (UniProt Q9UM47). The test is described as follows: small molecules binding NOTCH3 protein – biochemical, 635/667 nm fluorescence, primary screen (AID 1096). The settings on record: small-molecule microarray, 635 nm fluorescence, higher = more signal.
A short description of test [20]: probe aEGFR binding to arrayed compounds – biochemical, biotinylated probe, 635/667 nm fluorescence, primary screen (AID 1097).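 Further: probe is a biotinylated anti-EGFR antibody binding compounds printed on slides; score combines fluorescence near 667 nm and signal to noise of each spot.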 Conditions: small-molecule microarray, higher = more signal.

Neurogenic locus notch homolog protein 3 (Homo sapiens), sequence (Q9UM47 whole entry, looked up): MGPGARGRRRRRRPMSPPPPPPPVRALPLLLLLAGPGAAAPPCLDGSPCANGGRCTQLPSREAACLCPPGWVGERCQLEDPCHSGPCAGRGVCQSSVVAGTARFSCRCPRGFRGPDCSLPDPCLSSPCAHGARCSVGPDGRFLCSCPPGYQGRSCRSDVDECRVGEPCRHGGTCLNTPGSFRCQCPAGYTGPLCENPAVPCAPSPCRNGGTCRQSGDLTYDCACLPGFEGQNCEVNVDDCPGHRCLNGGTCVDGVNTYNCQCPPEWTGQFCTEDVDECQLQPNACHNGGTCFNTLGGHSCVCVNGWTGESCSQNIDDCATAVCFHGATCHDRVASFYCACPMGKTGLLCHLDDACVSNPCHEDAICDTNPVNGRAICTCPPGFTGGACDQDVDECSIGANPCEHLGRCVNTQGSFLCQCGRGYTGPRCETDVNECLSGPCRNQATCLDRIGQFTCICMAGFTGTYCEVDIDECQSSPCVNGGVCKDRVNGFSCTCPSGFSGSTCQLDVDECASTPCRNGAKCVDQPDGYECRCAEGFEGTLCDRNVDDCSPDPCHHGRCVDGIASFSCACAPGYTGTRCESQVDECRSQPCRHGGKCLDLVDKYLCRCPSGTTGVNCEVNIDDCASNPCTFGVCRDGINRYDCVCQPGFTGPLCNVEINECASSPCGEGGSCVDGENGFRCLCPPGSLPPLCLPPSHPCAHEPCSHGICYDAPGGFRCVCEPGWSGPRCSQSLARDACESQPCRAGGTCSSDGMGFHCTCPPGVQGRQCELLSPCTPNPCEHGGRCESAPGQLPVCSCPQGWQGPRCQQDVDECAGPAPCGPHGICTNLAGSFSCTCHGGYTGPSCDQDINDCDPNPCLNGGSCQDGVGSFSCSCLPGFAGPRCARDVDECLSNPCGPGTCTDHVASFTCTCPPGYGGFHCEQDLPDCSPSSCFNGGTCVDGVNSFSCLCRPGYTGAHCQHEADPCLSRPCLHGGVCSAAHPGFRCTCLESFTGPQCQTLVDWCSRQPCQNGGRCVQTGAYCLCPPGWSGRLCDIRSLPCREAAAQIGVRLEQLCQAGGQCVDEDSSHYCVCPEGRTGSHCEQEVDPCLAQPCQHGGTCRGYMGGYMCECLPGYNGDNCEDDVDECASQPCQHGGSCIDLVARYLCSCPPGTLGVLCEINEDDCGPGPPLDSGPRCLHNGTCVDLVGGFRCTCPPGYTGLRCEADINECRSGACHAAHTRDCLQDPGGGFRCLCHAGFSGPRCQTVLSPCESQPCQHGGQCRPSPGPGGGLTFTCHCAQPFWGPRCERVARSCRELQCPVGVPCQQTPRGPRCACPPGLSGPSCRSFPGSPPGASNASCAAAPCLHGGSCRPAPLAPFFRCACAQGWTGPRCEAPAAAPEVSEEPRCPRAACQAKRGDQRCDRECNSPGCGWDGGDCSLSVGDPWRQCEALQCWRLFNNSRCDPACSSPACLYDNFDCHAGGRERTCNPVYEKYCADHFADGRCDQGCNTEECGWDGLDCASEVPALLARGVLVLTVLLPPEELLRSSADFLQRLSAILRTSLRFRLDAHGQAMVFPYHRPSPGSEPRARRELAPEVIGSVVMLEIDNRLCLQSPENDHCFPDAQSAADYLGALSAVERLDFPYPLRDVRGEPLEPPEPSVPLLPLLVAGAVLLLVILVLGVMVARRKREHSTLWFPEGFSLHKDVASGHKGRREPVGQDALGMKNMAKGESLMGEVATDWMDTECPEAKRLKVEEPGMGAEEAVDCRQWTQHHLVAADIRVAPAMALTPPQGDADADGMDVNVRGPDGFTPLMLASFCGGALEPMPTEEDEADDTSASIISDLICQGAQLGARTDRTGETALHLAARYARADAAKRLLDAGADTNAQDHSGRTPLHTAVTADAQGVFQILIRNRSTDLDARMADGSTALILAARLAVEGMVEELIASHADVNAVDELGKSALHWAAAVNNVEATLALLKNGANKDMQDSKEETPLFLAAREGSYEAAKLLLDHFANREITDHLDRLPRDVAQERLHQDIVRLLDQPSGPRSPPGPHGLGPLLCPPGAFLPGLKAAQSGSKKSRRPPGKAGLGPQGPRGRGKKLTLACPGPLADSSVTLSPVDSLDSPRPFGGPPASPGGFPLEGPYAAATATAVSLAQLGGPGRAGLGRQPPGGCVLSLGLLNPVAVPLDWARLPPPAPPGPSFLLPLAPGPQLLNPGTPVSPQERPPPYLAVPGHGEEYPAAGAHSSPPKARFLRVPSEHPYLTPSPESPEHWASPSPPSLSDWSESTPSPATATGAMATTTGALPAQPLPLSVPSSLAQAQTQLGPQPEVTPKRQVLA
Torsin-1A-interacting protein 2 (Homo sapiens), sequence (Q8NFQ8 whole entry, looked up): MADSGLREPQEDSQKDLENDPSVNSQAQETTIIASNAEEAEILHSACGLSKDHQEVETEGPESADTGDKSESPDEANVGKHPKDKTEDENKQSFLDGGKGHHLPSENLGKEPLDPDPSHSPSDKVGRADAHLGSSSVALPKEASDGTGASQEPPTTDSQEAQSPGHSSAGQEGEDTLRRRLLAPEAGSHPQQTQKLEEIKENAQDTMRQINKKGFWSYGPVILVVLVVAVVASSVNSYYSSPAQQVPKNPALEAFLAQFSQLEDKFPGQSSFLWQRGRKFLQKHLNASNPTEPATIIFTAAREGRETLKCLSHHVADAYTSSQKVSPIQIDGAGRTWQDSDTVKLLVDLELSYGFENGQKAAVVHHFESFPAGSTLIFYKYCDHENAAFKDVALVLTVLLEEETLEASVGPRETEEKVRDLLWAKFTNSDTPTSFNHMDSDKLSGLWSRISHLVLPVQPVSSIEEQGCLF
Pro-neuregulin-1, membrane-bound isoform (Homo sapiens), sequence (Q02297 whole entry, looked up, the tested form may be a part, canonical isoform): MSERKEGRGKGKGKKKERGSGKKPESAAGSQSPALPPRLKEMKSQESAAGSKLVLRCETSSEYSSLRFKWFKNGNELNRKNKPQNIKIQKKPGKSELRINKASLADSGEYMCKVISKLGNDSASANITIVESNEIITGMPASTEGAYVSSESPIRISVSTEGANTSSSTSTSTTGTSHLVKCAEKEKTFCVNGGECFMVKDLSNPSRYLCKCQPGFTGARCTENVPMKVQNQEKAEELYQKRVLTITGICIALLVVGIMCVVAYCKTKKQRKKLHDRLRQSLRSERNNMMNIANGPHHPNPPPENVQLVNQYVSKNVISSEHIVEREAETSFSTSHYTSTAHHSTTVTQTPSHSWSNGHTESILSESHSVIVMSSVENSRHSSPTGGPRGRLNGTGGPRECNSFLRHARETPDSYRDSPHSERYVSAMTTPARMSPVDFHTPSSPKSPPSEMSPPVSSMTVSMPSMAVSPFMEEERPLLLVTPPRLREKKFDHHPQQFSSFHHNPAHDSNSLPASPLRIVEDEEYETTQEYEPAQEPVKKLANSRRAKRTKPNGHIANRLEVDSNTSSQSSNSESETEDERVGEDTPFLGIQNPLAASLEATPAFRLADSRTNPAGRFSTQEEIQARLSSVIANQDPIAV

For `COCC#Cc1ccc([C@@H]2N[C@H](C(=O)O)CC[C@H]2C)cc1`, the composite z-score was -0.308 in test [1]; -0.087 in [2]; -0.12 in [3]; 0.0921 in [4]; 0.314 in test [5]; -0.595 in test [6]. Moreover, the composite z-score is -0.616 in test [7]; 0.399 in test [9]; 0.132 in [10]; 0.13 in [11]; 0.237 in test [15]; -0.186 in [17]. The composite z-score in [18] is 0.165; in test [19] it was -0.54; in test [20], -0.0953. Moreover, the z-score in test [8] is -1.34 (inactive); in [12], -1.63 (inactive); in [13], -1.81 (inactive); in [14] it was -1.34 (inactive); in test [16], 0.874 (inactive).
In the case of `CC(C)=NOC(C)CN1CCCCc2nc(C)c(C)cc21` (stereo not given), the composite z-score in test [1] was -0.216; in [2], 0.927; in test [3] it was -0.0858; in test [4] it was 0.0948; in test [5] it was -0.134; in [6] it was 0.152. Besides, the composite z-score in test [7] was 0.093; in test [9] it was 0.142; in test [10], 0.0695; in test [11], 0.434; in [15], 1.04; in [17], -0.0441. Moreover, the values for the composite z-score in [18], in test [19] and in [20] were 0.634, -0.0247 and -0.027, respectively. Also, the z-score is 0.265 (inactive) in test [8]; -0.139 (inactive) in test [12]; -0.104 (inactive) in test [13]; -0.0334 (inactive) in [14]; 0.194 (inactive) in test [16].
In the case of `COC(=O)[C@H](C)NC(=O)CC=C[C@@H](C)[C@@H]1C=C[C@H](O)[C@@H](CO)O1`, the composite z-score in test [1] is -0.636; in test [2], 0.677; in [3] it was -0.134; in [4] it was 0.538; in test [5], 0.0931; in [6], -0.419. The composite z-score was 0.655 in test [7]; 0.258 in test [9]; -0.0645 in test [10]; 0.854 in [11]; 0.248 in [15]; -0.0381 in test [17]. Further, the composite z-score in [18] is 1.34; in [19], 0.873; in test [20], 0.241. The z-score is 0.439 (inactive) in test [8]; 0.351 (inactive) in test [12]; 0.245 (inactive) in [13]; 0.358 (inactive) in [14]; 1.02 (inactive) in [16].
As for `COC(=O)[C@H](C)NC(=O)CCC1CC(OC(=O)NCCc2ccc(F)cc2)CC2(CCCC(COC(=O)NCCOc3ccccc3)O2)O1` (stereo not given in full), the composite z-score in [1] was -0.443; in test [2], 0.269; in test [3], -0.0392; in [4], 0.532; in test [5] it was 1.34; in test [6], 0.672. For the same molecule, the composite z-score in test [7] is 0.933; in [9], 0.238; in [10] it was -0.173; in [11], 1.46; in [15], 2.64; in [17], -0.0073. Further, the composite z-score in [18] is 0.724; in [19] it was 1.06; in [20], -0.106. Further, the z-score was 0.907 (inactive) in [8]; -0.233 (inactive) in test [12]; 0.927 (inactive) in [13]; 1.12 (inactive) in test [14]; 0.219 (inactive) in test [16].
Take `O=C1C=C[C@@H](O)[C@@H]2[C@@H]3C(=O)N(Cc4ccccc4)C(=O)[C@@H]3CC[C@@H]12`: the composite z-score in test [1] was -0.496; in test [2], -0.0062; in test [3], -0.171; in test [4] it was 0.373; in test [5] it was 0.632; in test [6], 0.159. For the same molecule, the composite z-score was 0.543 in test [7]; 0.0563 in [9]; 0.226 in [10]; -0.136 in [11]; 0.0218 in test [15]; -0.147 in test [17]. Besides, the composite z-score was 0.562 in [18], 0.798 in test [19] and -0.104 in test [20]. Besides, the z-score in test [8] is -0.895 (inactive); in test [12], 0.0129 (inactive); in [13] it was -0.676 (inactive); in test [14], -0.795 (inactive); in test [16], 0.575 (inactive).
